Screens as filed in PubChem.
This is one part of a sample in which hits are shown more often than they occur.
Cruzain inh Det: blocks cruzain activity in presence of Triton detergent | hit rate 0.43% among 200,000 | Potency, µM, inactives show max response, negative = inhibition, usual class: inhibitors | purified cruzain, Z-FR-AMC fluorescence, 0.01% Triton | P25779;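 also: plate controls were neutral wells for no effect and buffer without enzyme for full effect; nearly all actives have a fitted effect of over 40% in size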
Target sequence (P25779 123-467 limits assumed): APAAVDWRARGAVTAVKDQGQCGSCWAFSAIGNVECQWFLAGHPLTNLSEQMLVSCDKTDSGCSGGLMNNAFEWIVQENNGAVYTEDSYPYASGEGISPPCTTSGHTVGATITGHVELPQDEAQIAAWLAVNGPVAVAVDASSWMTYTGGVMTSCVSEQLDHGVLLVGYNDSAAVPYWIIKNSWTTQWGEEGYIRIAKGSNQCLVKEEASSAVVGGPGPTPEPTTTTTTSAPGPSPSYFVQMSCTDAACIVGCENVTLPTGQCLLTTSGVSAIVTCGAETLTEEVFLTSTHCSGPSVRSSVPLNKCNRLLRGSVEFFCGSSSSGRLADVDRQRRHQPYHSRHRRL
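15 min RT preincubation of 1.5 nM cruzain with compound, then 2 uM Z-FR-AMC added; kinetic AMC fluorescence, 60 s delta. Triton X-100 0.01%, pH 5.5.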
Cruzain noTriton: blocks cruzain activity in detergent-free assay; AID 1476; purified cruzain, Z-FR-AMC fluorescence, no detergent; hit rate 2.3% among 200,000; P25779; Potency, µM, without a hit: max response, negative = inhibition, most hits filed as inhibitors;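 also: plate controls were enzyme without inhibitor for no effect and buffer without enzyme for full effect; nearly all actives have a fitted effect of over 40% in size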
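Detergent-free condition (0.00005% Triton X-100) in acetate buffer pH 5.5 with DTT. 1.5 nM enzyme and compound were pre-mixed 15 min, then 2 uM Z-FR-AMC substrate added; reaction progress from fluorescence change between first and third reads (60 s).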
NS1 inh: inhibitors of influenza NS1 protein function. hit rate 0.4% among 270,000. Potency, µM (highest dose often 46.1 µM), inactives show at the top dose activity, positive = more growth; calls by dose curve; also: actives are rising curves; nearly all actives have a fitted effect of over 50% in size
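Compounds were scored for reversing the slow growth caused by influenza A NS1 in S. cerevisiae, measured by optical density at 600 nm. Assay medium contained 2% galactose at pH 6.0; NS1-free yeast of the same strain were the positive control.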
Papain inh: blocks papain protease activity, flagging nonselective cruzain hits; shares compounds with Cruzain inh Det; Potency, µM, for the others: max response, negative = inhibition, most hits filed as inhibitors; purified papain, Z-FR-AMC fluorescence cleavage; hit rate 41% among 410;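 also: 0% = no-compound wells and -100% = no-enzyme wells; nearly all actives have a fitted effect of over 35% in size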
Target sequence (P00784 whole entry, looked up): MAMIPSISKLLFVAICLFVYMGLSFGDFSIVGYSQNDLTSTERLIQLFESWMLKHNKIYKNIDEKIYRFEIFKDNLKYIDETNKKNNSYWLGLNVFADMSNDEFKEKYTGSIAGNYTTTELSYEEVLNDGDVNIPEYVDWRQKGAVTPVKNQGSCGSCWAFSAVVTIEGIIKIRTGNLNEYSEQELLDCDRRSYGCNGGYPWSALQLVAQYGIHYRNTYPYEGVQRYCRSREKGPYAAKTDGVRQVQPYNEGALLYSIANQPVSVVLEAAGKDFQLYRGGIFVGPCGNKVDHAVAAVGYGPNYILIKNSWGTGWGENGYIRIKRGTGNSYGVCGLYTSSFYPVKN
Starred values were filed as active, the others as inactive; ? = inconclusive; nt = no result given. Unless noted, calls follow the shape of the dose curve; as a rule, active = well fitted curve in the direction sought with a large enough effect; inconclusive = small, poorly fitted or top-dose-only effect, or another doubt; inactive = no such curve, though single readings can be large; an effect the other way counts as inactive or inconclusive. Potency is read from the fitted curve at half-maximal effect.

SMILES | Cruzain inh Det | Cruzain noTriton | NS1 inh | Papain inh
CSCCC(NS(=O)(=O)c1cccs1)C(=O)Nc1ccc(C)c(Cl)c1 (configuration not stated) | -7% | 7% | nt | nt
CCN(CC)c1ccc(/C=N/NC(=O)c2cccc(S(=O)(=O)Nc3ccccc3OC)c2)cc1 | nt | nt | 19% | nt
CCOC(=O)CSc1nc2cc(OC)c(OC)cc2c2nc(-c3ccccc3)nn12 | 1% | -4% | nt | nt
COc1ccc(C(=O)Nc2ccc(-c3cc4ccccc4oc3=O)c(C)c2)cc1OC | -2% | ? | nt | nt
CCOc1nc(C#N)nc(N2CCCCC2)n1 | 0.56µM* | 0.5µM* | -41% | 2.2µM*
COc1ccccc1-c1nccc(N2CCN(C)CC2)n1 | 1% | -15% | nt | nt
CN(Cc1ccccc1)S(=O)(=O)c1ccc2[nH]c(=O)oc2c1 | nt | nt | 11% | nt
Cn1cc(S(=O)(=O)N2CCCCC2)cc1C(=O)NCc1ccc(Cl)cc1 | 10µM* | ? | nt | -6%
CC1CN(c2oc(-c3cccs3)nc2C#N)CC(C)O1 (configuration not stated) | 28µM* | ? | 0% | 20µM*
COc1cccc(NC(=O)Nc2nc(-c3ccc(OC)c(OC)c3)cs2)c1 | nt | nt | -17% | nt
COc1ccc(C(C(=O)NC2CCCCC2)N(Cc2cccs2)C(=O)Cc2c[nH]c3ccccc23)cc1 (configuration not stated) | -2% | -23% | 20% | nt
CC(C)c1c(C#N)c(N)nc(SCC(=O)c2cc3ccccc3oc2=O)c1C#N | 1% | -37% | 10% | nt
COc1ccc(C(=O)NN=C2CCCC2)cc1 | nt | nt | 6% | nt
O=C(OC(C(=O)Nc1ccc([N+](=O)[O-])cc1Br)c1ccccc1)c1ccccc1 (configuration not stated) | nt | nt | 23% | nt
O=C(NCCc1nc2ccccc2n1CCOc1ccc(Cl)cc1)C1CCCCC1 | 1.3µM* | 0% | nt | 8.9µM*
CCN(CC)COC(=S)S | 10% | 3% | -20% | nt
COc1cc(OC)c(-c2nn3c(-c4cc(C)[nH]n4)nnc3s2)cc1OC | nt | nt | nt | -63%
CCS(=O)(=O)c1cccc(C(=O)N2CCN(c3nc4c(C)ccc(Cl)c4s3)CC2)c1 | 7.9µM* | ? | nt | -6%
COc1ccc(-c2noc(CSc3nc4ccccc4c(=O)n3-c3ccccc3)n2)cc1OC | -1% | 12% | 8% | nt
O=C(NCCc1nc2ccccc2n1CCCOc1ccccc1Cl)C1CCCCC1 | nt | nt | nt | -17%
COc1ccc(-c2nn3c(-c4cc(C)[nH]n4)nnc3s2)cc1 | nt | nt | nt | 7%
Cc1cc(C)cc(N2C(=O)CS(=O)(=O)C23C(=O)N(Cc2ccc(F)cc2)c2ccc(C)cc23)c1 (configuration not stated) | -5% | ? | nt | nt
Cc1noc(C(=O)Nc2ccc3c(c2)OCO3)c1Cl | -6% | -3% | -2% | nt
Cc1ccc2[nH]c(=O)c(CN(CCO)Cc3nnnn3Cc3ccccc3)cc2c1 | nt | nt | nt | 3%
COc1ccc(C(=O)COC(=O)CNC(=O)C2CCCCC2)c(OC)c1 | 4µM* | 6.3µM* | -33% | -23%
SMILES | Cruzain inh Det | Cruzain noTriton | NS1 inh | Papain inh
Nc1ccc(N(CCO)CCO)cc1 | nt | nt | 2% | nt
N/C(=N\N=C\c1ccco1)SC1CC(=O)N(c2ccccc2)C1=O (configuration not stated) | nt | nt | 4% | nt
Cc1cc(Nc2cc(F)ccc2C)nc(-n2nc(C)cc2C)n1 | 2% | 2% | nt | nt
CC(C)(C)C1CCc2onc(C(=O)Nc3cnn(Cc4ccc(F)cc4)c3)c2C1 (configuration not stated) | 0% | 13% | -7% | nt
N#Cc1nc(-c2ccc(F)cc2)oc1NCCN1CCOCC1 | -4% | -3% | 5% | nt
C[C@@H]1CC[C@@]2(OC1)O[C@H]1[C@@H](O)[C@H]3[C@@H]4CC[C@H]5C[C@@H](O[C@@H]6O[C@H](CO)[C@H](O[C@@H]7O[C@H](CO)[C@@H](O)[C@H](O[C@@H]8OC[C@@H](O)[C@H](O)[C@H]8O)[C@H]7O[C@@H]7O[C@H](CO)[C@@H](O)[C@H](O[C@@H]8O[C@H](CO)[C@@H](O)[C@H](O)[C@H]8O)[C@H]7O)[C@H](O)[C@H]6O)[C@H](O)C[C@]5(C)[C@H]4CC[C@]3(C)[C@H]1[C@@H]2C | -2% | ? | nt | nt
CCC(CC)C(=O)NC1CC(=O)N(c2ccc3c(c2)OCCO3)C1 (configuration not stated) | -1% | 6% | nt | nt
Cc1ccc(CN2CCCn3nc(C(=O)NCCc4ccc(Cl)cc4)cc3C2=O)cc1 | -3% | 5% | nt | nt
Cc1ccccc1OCCn1c(CCNC(=O)C2CCCCC2)nc2ccccc21 | 1.4µM* | -2% | nt | -3%
CCC(=O)Oc1cc(C(C)(C)C)cc2cc(-c3nc(-c4ccc(OC)cc4OC)no3)c(=O)oc12 | 4% | 43% | nt | nt
COc1cc(OC)c(-c2nn3c(-c4n[nH]c5c4CCC5)nnc3s2)cc1OC | nt | nt | nt | 2%
N#Cc1nc(Nc2cccc(Br)c2)nc(NC2CCCC2)n1 | nt | nt | nt | 1.3µM*
CCOC(=O)c1cccc(NC(=O)CCS(=O)(=O)c2ccc3c(c2)CCN3C(=O)CC)c1 | -1% | -5% | nt | nt
COc1ccc(/C=C/C(=O)Nc2ccc(C(N)=O)cc2)cc1OC | nt | nt | 3% | nt
N#Cc1nc(-c2cccs2)oc1N1CCOCC1 | 25µM* | ? | 0% | 16µM*
CN1C(C)(C)CC(=NOC(=O)c2ccccc2)CC1(C)C | -1% | 2% | -2% | nt
Cc1ccc(NC(=O)c2ccc(-n3nncc3-c3ccccc3)cc2)cc1 | nt | nt | nt | 4%
Cc1cc(/C=C2/C(=O)N(C)C(=S)N2C)c(C)n1C1CC1 | -9% | -21% | 23% | nt
COc1cc(/C=N/N=C(/N)c2nonc2N)cc(Br)c1OCc1ccccc1C | 3% | -25% | -4% | nt
COc1ccc(/C=N/NC(=O)c2ccc(Br)cc2)cc1Cn1cc(Cl)cn1 | -5% | ? | 2% | -58%
Cc1ccc(C(=O)Oc2oc(-c3ccco3)nc2C=Nc2ccc(Cl)cc2)cc1 | 4µM* | 13µM* | -37% | 14µM*
COc1ccc(-c2ccc(C#N)c(SCC(=O)NCCc3ccccc3)n2)cc1OC | 3% | 1% | 0% | nt
COc1ccc(OC)c(C(=O)COC(=O)CNC(=O)C2CCCCC2)c1 | 4.5µM* | 5µM* | -5% | -15%
Cc1c(C(=O)Nc2cccc(C(F)(F)F)c2)oc2ccc(S(=O)(=O)N(C)C3CCCCC3)cc12 | 1% | 19% | nt | nt
N=C1N=C(N)c2cc3ccccc3cc21 | -9% | -14% | nt | nt
SMILES | Cruzain inh Det | Cruzain noTriton | NS1 inh | Papain inh
N#Cc1nc(Nc2ccccc2)nc(NC2CCCC2)n1 | nt | nt | nt | 0.45µM*
O=C(O)Cc1sc(Nc2cccc3ccccc23)nc1-c1ccc(F)cc1 | nt | nt | 2% | nt
O=C(Cn1c(=O)n(Cc2ccc3c(c2)OCO3)c(=O)c2ccccc21)Nc1cccc(Cl)c1 | -5% | -24% | nt | nt
CC(OC(=O)c1ccccc1)C(=O)NCCC1=CCCCC1 (configuration not stated) | nt | nt | -1% | nt
CCOC(=O)C(NC(=O)N1CCCCC1)(c1ccccc1)C(F)(F)F (configuration not stated) | -4% | 4% | -12% | nt
O=C(NCc1ccc(Cl)cc1)C1CCCN(c2ncnc3onc(-c4ccc(F)cc4)c23)C1 (configuration not stated) | -2% | -12% | nt | nt
COc1cccc(Nc2nc(C#N)nc(NC3CCCC3)n2)c1 | nt | nt | nt | 0.28µM*
Cc1oc(-c2ccccc2F)nc1CS(=O)(=O)CC(=O)N1CCN(c2ccc(Cl)cc2)CC1 | -3% | ? | nt | nt
COc1ccc(C)cc1NS(=O)(=O)c1cc(Br)cc2c1N(C(C)=O)C(C)C2 (configuration not stated) | -3% | 15% | nt | nt
Cc1ccc(Cl)cc1NC(=O)c1cc(CN2CCCC2)on1 | -2% | -1% | nt | nt
CCOC(=O)c1ccccc1NC(=O)N1CCC(N2CCN(Cc3ccccc3)C(=O)C2=O)CC1 | 1% | 19% | nt | nt
